Values joined by “and” are separate entries in the source; they are usually repeats but may differ in a detail not shown here. Equal values may be shown once. Results filed as inconclusive are left out. Where a call stands in place of a potency, no number is given. Unmarked numbers belong to inactive results. Active and inactive are the calls of the source. Unless noted, calls come from the whole dose curve; as a rule, active = well fitted curve in the direction sought with a large enough effect; inconclusive = small, poorly fitted or top-dose-only effect, or another doubt; inactive = no such curve, though single readings can be large; an effect the other way counts as inactive or inconclusive. Where a SMILES comes first, the peptide text is derived from it. The star is where a group is joined. PhAc = O=C(Cc1ccccc1)*
Legend:
[1] = target: Calcium and integrin-binding protein 1 (Homo sapiens) (UniProt Q99828); experiment: Primary qHTS for Identification of Calcium Integrin Binding Protein 1 (CIB1) Competitor (AID 1508620);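 note: GST tagged CIB1 binding a fluorescein labelled alphaIIb integrin peptide tracer; top concentration of the series differs between compounds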
How it was run: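 Fluorescence polarization competition: GST-tagged CIB1 (1 uM final) preincubated with compound 15 min at room temperature, then FITC-labelled alphaIIb peptide (100 nM final) added. After 15 min at room temperature, polarization read at Ex 480/Em 540.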

[2] = target: Cytochrome P450 2D6 (Homo sapiens) (UniProt P10635); experiment: Cytochrome P450 family 2 subfamily D member 6 (CYP2D6) small molecule antagonists: luciferase biochemical (cell-free) qHTS assay (AID 1645840; active = well fitted curve in the direction sought with a large enough effect in the repeat runs; an effect the other way counts as inactive or inconclusive; note: nearly all actives have a fitted effect of over 55% in size; note: potency is the fitted concentration of half-maximal effect; for activity change, negative = inhibition: series mostly up to about 57 µM)
How it was run: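 P450-Glo CYP2D6 system: proluciferin substrate converted by enzyme to luciferin, read by luminescence proportional to activity. Enzyme-substrate mix with compound 10 min at room temperature, then NADPH regeneration 1 h before detection reagent.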

[3] = target: Cytochrome P450 2C9 (Homo sapiens) (UniProt P11712); experiment: Cytochrome P450 family 2 subfamily C member 9 (CYP2C9) small molecule antagonists: luciferase biochemical (cell-free) qHTS assay (AID 1645842; active = well fitted curve in the direction sought with a large enough effect in the repeat runs; an effect the other way counts as inactive or inconclusive; note: nearly all actives have a fitted effect of over 55% in size; note: potency is the fitted concentration of half-maximal effect; for activity change, negative = inhibition: series mostly up to about 57 µM)
How it was run: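 P450-Glo CYP2C9 system: proluciferin substrate with enzyme in mix containing 0.4% BSA, 10 min at room temperature, then NADPH regeneration solution added and incubated 1 h at 37C. Detection reagent stopped reaction; luminescence read after 20 min as RLU.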

[4] = Primary qHTS for inhibitors of nuclear receptor binding SET domain protein 2 (NSD2) in an isogenic RCH-ACV NSD2 p.E1099K mutant (9B) (AID 1645876); note: nearly all actives have a fitted effect of over 70% in size; note: potency is the fitted concentration of half-maximal effect
[5] = Primary qHTS for inhibitors of nuclear receptor binding SET domain protein 2 (NSD2) in an RCH-ACV wild type WT cells (2C) (AID 1645877); note: nearly all actives have a fitted effect of over 70% in size; note: potency is the fitted concentration of half-maximal effect

Chain of Calcium and integrin-binding protein 1 (Homo sapiens) (Q99828 whole entry, looked up): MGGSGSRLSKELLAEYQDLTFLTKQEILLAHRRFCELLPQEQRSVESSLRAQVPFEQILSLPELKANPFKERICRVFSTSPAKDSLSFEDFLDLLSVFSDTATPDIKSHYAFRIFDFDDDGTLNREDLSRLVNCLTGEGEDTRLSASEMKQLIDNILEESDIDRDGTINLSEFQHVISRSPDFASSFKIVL
Chain of Cytochrome P450 2C9 (Homo sapiens) (P11712 whole entry, looked up): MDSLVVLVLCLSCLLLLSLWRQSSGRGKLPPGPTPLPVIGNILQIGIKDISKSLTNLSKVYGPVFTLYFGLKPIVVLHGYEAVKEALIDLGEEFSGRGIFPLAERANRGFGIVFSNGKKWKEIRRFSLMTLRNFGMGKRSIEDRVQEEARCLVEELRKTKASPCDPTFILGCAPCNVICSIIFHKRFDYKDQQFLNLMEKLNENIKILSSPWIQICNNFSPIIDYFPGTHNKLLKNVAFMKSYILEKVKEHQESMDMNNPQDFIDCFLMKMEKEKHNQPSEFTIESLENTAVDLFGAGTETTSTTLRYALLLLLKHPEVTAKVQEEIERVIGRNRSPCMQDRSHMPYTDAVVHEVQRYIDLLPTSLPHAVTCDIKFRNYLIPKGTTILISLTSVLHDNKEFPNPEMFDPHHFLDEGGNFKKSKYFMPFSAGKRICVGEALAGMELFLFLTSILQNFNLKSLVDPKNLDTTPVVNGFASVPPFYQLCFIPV
Chain of Cytochrome P450 2D6 (Homo sapiens) (P10635 whole entry, looked up): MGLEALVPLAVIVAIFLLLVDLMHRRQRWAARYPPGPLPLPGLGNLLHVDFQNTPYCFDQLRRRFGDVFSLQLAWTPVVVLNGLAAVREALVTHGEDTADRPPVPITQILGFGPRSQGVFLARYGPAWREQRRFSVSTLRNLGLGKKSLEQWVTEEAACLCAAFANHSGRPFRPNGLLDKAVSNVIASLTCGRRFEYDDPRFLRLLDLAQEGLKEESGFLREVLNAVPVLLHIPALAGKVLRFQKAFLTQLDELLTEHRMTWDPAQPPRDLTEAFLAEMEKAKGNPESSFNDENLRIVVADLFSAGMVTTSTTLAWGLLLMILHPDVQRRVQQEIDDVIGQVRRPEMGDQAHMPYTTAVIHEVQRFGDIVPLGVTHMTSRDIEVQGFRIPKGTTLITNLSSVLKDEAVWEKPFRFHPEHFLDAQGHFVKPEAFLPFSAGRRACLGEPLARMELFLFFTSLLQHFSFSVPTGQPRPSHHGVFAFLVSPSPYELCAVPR

With `COC(=O)[C@H](Cc1ccc([N+](=O)[O-])cc1)NC(=O)c1cccc2ccccc12` as the compound, how does the Potency [1] read?
Its Potency is “inactive”.

What about the Potency [2] of the same compound?
The Potency was 2.13 µM (active).

What about the Potency [3] of the same compound?
The Potency was 3.79 µM (active).

And the Potency [4]?
The Potency was “inactive”.

What about the Potency [5] of the same compound?
Its Potency is “inactive”.

Which results are given for `Cc1oc(S(=O)(=O)N2CCCCC2)cc1NC(=O)Nc1ccccc1`?
Potency [1]: inactive; Potency [2]: 12 µM (active); Potency [3]: 6.01 µM (active); Potency [4]: inactive; Potency [5]: inactive

With `Nc1c(-c2ccccc2)nc(Cl)c2c(O)n[nH]c(=O)c12` as the compound, how does the Potency [1] read?
The Potency was “inactive”.

And the Potency [2]?
The Potency was “inactive”.

And the Potency [3]?
Its Potency is 10.7 µM (active).

And the Potency [4]?
The Potency was “inactive”.

And the Potency [5]?
Its Potency is “inactive”.

With `O=C(O)[C@H]1Cc2ccccc2CN1` as the compound, how does the activity change, negative = inhibition [1] read?
The activity change, negative = inhibition was 5.95% [at 12.4 µM].

What about the activity change, negative = inhibition [2] of the same compound?
The activity change, negative = inhibition was 4.56% [at 11.5 µM].

What about the activity change, negative = inhibition [3] of the same compound?
Its activity change, negative = inhibition is 2.02% [at 11.5 µM].

And the outcome [4]?
Its outcome is “inactive [at 4.96 µM]”.

And the outcome [5]?
The outcome was “inactive [at 4.96 µM]”.

For `Oc1ccc(CC2NCCc3cc(O)c(O)cc32)cc1` (stereo not drawn), which Potency [1] is on record?
Its Potency is “inactive”.

What about the Potency [2] of the same compound?
Its Potency is “inactive”.

And the Potency [3]?
Its Potency is “inactive”.

What about the Potency [4] of the same compound?
The Potency was “inactive”.

What about the Potency [5] of the same compound?
Its Potency is “inactive”.

For `COc1cc(Nc2nc3ccccc3nc2NS(=O)(=O)c2cccc(NC(=O)c3ccc(C)c(OC)c3)c2)cc(OC)c1`, which Potency [1] is on record?
The Potency was “inactive”.

What about the Potency [2] of the same compound?
The Potency was “inactive”.

What about the Potency [3] of the same compound?
The Potency was 1.51 µM (active).

And the Potency [4]?
The Potency was “inactive”.

And the Potency [5]?
Its Potency is “inactive”.

Which Potency [1] does the source give for `CN(C)c1ccc(C2O[C@@H](c3ccccc3)C[C@H](c3ccccc3)O2)cc1` (stereo partly drawn) here?
Its Potency is “inactive”.

What about the Potency [2] of the same compound?
Its Potency is “inactive”.

And the Potency [3]?
Its Potency is 15.1 µM (active).

What about the Potency [4] of the same compound?
Its Potency is “inactive”.

What about the Potency [5] of the same compound?
Its Potency is “inactive”.

For `CC(C(=O)Nc1cc(C#N)ccc1CCCC(=O)O)c1ccc(F)c2ccccc12` (stereo not drawn), which Potency [1] is on record?
Its Potency is “inactive”.

What about the Potency [2] of the same compound?
Its Potency is “inactive”.

What about the Potency [3] of the same compound?
Its Potency is 0.536 µM (active).

And the Potency [4]?
The Potency was “inactive”.

And the Potency [5]?
The Potency was “inactive”.

With `COc1cccc(OC)c1-c1nc(C(=O)N[C@@H](CC(C)C)C(=O)O)cn1-c1ccnc2cc(Cl)ccc12` as the compound, how does the Potency [1] read?
Its Potency is “inactive”.

What about the Potency [2] of the same compound?
Its Potency is “inactive”.

What about the Potency [3] of the same compound?
The Potency was “inactive”.

What about the Potency [4] of the same compound?
Its Potency is “inactive”.

What about the Potency [5] of the same compound?
Its Potency is “inactive”.

With `CCCC(C(=O)O)c1c(C)nc2ccc(Cl)cc2c1-c1ccccc1` (stereo not drawn) as the compound, how does the Potency [1] read?
The Potency was “inactive”.

What about the Potency [2] of the same compound?
The Potency was “inactive”.

What about the Potency [3] of the same compound?
Its Potency is 21.3 µM (active).

What about the Potency [4] of the same compound?
The Potency was “inactive”.

What about the Potency [5] of the same compound?
Its Potency is “inactive”.

Which Potency [1] does the source give for `CCCN(CCN1CCN(c2ccccc2OC)CC1)C1CCc2ncsc2C1` (stereo not drawn) here?
The Potency was “inactive”.

And the Potency [2]?
The Potency was 1.9 µM (active).

And the Potency [3]?
The Potency was “inactive”.

What about the Potency [4] of the same compound?
Its Potency is “inactive”.

And the Potency [5]?
The Potency was “inactive”.

Which results are given for `COc1ccc(-n2c(SCC#N)nc3sc4c(c3c2=O)CCCC4)cc1`?
Potency [1]: inactive; Potency [2]: inactive; Potency [3]: 4.77 µM (active); Potency [4]: inactive; Potency [5]: inactive

For `CCOC(=O)CNC(=O)[C@@H]1CCCN1C(=O)Cc1ccccc1` (PhAc-Pro-Gly-OEt), which Potency [1] is on record?
Its Potency is “inactive”.

What about the Potency [2] of the same compound?
Its Potency is “inactive”.

What about the Potency [4] of the same compound?
The Potency was “inactive”.

And the Potency [5]?
Its Potency is “inactive”.

For `Cc1ccc(Nc2nnc(-c3ccc([N+](=O)[O-])cc3)o2)cc1Cl`, which Potency [1] is on record?
The Potency was “inactive”.

What about the Potency [2] of the same compound?
Its Potency is “inactive”.

What about the Potency [5] of the same compound?
Its Potency is “inactive”.

Which results are given for `Cc1cc(-c2nncc3c(C(C)(C)C)c(OCc4ncnn4C)nn23)no1`?
Potency [1]: inactive; Potency [2]: inactive; Potency [3]: 3.01 µM (active); Potency [4]: inactive; Potency [5]: inactive

What does the source list for `Cc1cccc(NC(=O)CN2CCC(c3ccccn3)CC2)c1`?
Potency [1]: inactive; Potency [2]: 13.5 µM (active); Potency [3]: 3.38 µM (active); Potency [4]: inactive; Potency [5]: inactive

Which results are given for `CCc1nn(CCO)c(CC)c1Oc1cc(C#N)cc(C#N)c1`?
Potency [1]: inactive; Potency [2]: inactive; Potency [4]: inactive; Potency [5]: inactive

What does the source list for `COc1cc2nc(=NC(=O)c3cccnc3)n3c(c2cc1OC)NCC3`?
Potency [1]: inactive; Potency [2]: inactive; Potency [3]: inactive; Potency [4]: 4.59 µM (active); Potency [5]: 5.15 µM (active)

Which results are given for `Cc1ncc(NC(=O)c2ccc(CN3CCN(C)CC3)c(C(F)(F)F)c2)cc1Nc1nccc(-c2cccnc2)n1`?
Potency [1]: inactive; Potency [2]: 10.7 µM (active); Potency [4]: 7.28 µM (active) and 5.9 µM (active); Potency [5]: 8.17 µM (active) and 5.9 µM (active)

For `CC1(C)[C@H]2C[C@H](C/C=C\CCCC(=O)O)[C@@H](NC(=O)c3csc4ccc(O)cc34)[C@@H]1C2`, which Potency [1] is on record?
Its Potency is “inactive”.

What about the Potency [2] of the same compound?
Its Potency is “inactive”.

And the Potency [3]?
Its Potency is 1.34 µM (active).

And the Potency [4]?
The Potency was “inactive”.

What about the Potency [5] of the same compound?
Its Potency is “inactive”.

Which results are given for `O=C(Nc1ccc(N2CCC(C(=O)N3CCOCC3)CC2)cc1)c1cnc(Oc2ccccc2)nc1`?
Potency [1]: inactive; Potency [2]: inactive; Potency [4]: inactive; Potency [5]: inactive

For `CCOC(=O)CSc1nc2c(sc3ccccc32)c(=O)n1CCCN1CCCC1`, which Potency [1] is on record?
The Potency was “inactive”.

And the Potency [2]?
The Potency was 0.849 µM (active).

What about the Potency [3] of the same compound?
Its Potency is 13.5 µM (active).

What about the Potency [4] of the same compound?
The Potency was “inactive”.

And the Potency [5]?
Its Potency is “inactive”.

Which Potency [1] does the source give for `CC(C)NC(=O)c1ccc(C#Cc2ccncc2)cn1` here?
Its Potency is “inactive”.

What about the Potency [3] of the same compound?
Its Potency is 0.601 µM (active).

With `CC1(C)CC=C(c2cnc3ccccc3c2)c2cc(C(=O)Nc3ccc(C(=O)O)cc3)ccc21` as the compound, how does the Potency [1] read?
Its Potency is “inactive”.

What about the Potency [3] of the same compound?
Its Potency is 21.3 µM (active).

Which results are given for `COc1ccc(NC(=O)c2ccc(-c3ccc(C(N)=O)cc3C)cc2)cc1N1CCN(C)CC1`?
Potency [1]: inactive; Potency [2]: inactive; Potency [3]: inactive; Potency [5]: 14.5 µM (active)

For `Cc1ccc2nc(NC(=O)CSc3nc4c(c(=O)n3-c3ccc(F)cc3)SCC4)sc2c1`, which Potency [1] is on record?
Its Potency is “inactive”.

What about the Potency [2] of the same compound?
Its Potency is “inactive”.

What about the Potency [3] of the same compound?
Its Potency is 3.38 µM (active).

What about the Potency [4] of the same compound?
Its Potency is “inactive”.

What about the Potency [5] of the same compound?
Its Potency is “inactive”.

For `CNc1nc(Nc2cn(C(C)(C)C#N)nc2C)ncc1C(F)(F)F`, which Potency [1] is on record?
Its Potency is “inactive”.

What about the Potency [2] of the same compound?
Its Potency is “inactive”.

And the Potency [3]?
Its Potency is 7.56 µM (active).

And the Potency [4]?
The Potency was “inactive”.

And the Potency [5]?
Its Potency is “inactive”.

Which Potency [1] does the source give for `CCCCC(=O)N1c2ccccc2NC2=C(C(=O)CCC2)C1c1ccccc1Cl` (stereo not drawn) here?
The Potency was “inactive”.

What about the Potency [3] of the same compound?
Its Potency is 12 µM (active).

Which Potency [1] does the source give for `CC(CNS(=O)(=O)C(C)C)c1ccc(-c2ccc(C#N)cc2)cc1` (stereo not drawn) here?
The Potency was “inactive”.

What about the Potency [2] of the same compound?
The Potency was “inactive”.

What about the Potency [3] of the same compound?
The Potency was “inactive”.

And the Potency [5]?
The Potency was 8.17 µM (active).

With `CCOC(=O)C(CCc1ccccc1)NC1CCCN2CCCC(C(=O)O)N2C1=O` (stereo not drawn) as the compound, how does the Potency [1] read?
The Potency was “inactive”.

What about the Potency [2] of the same compound?
Its Potency is “inactive”.

What about the Potency [3] of the same compound?
The Potency was “inactive”.

What about the Potency [4] of the same compound?
The Potency was “inactive”.

And the Potency [5]?
The Potency was “inactive”.

Source: PubChem BioAssay (NCATS)
